Laboratory results reported in PubChem BioAssay (NCI).
Compounds without any hit were thinned out: in the full panel of roughly 79,000, 15% have a hit. Active and inactive are the calls of the source. Rule as the data show it: active = growth inhibition above about 70%; inactive = the rest.

Columns and labels:
[1] = NCI Yeast Anticancer Drug Screen. Data for the rad50 strain (AID 155);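 also: 0% = growth of vehicle-only cultures of the same strain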; settings: S. cerevisiae rad50 strain growth inhibition, hits give high values
Method in brief: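 Yeast carrying a defined DNA repair defect were exposed to test compounds, and growth was compared with vehicle-treated controls to give percent inhibition.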

[2] = NCI Yeast Anticancer Drug Screen. Data for the mec2-1 strain (AID 157); settings: S. cerevisiae mec2-1 strain, hits give high values
Method in brief: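 mec2-1 yeast strain, carrying an alteration in DNA damage repair or cell cycle control, was exposed to compounds; growth inhibition was measured relative to vehicle-treated controls.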

[3] = NCI Yeast Anticancer Drug Screen. Data for the sgs1 mgt1 strain (AID 161);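 also: 0% = growth of cultures given vehicle only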; settings: S. cerevisiae sgs1 mgt1 strain, hits give high values
Method in brief: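 Percent growth inhibition was derived by comparing compound-exposed mutant yeast with vehicle-exposed cultures. The strain carries alterations in DNA damage repair.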

[4] = NCI Yeast Anticancer Drug Screen. Data for the cln2 rad14 strain (AID 165);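 also: 0% = growth equal to vehicle treated cultures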; settings: S. cerevisiae cln2 rad14 strain, hits give high values
Method in brief: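 Yeast carrying cln2 and rad14 alterations (cell cycle control and DNA damage repair) were exposed to compounds. Growth inhibition was measured against vehicle-treated controls.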

[5] = NCI Yeast Anticancer Drug Screen. Data for the bub3 strain (AID 167); settings: S. cerevisiae bub3 mutant strain, hits give high values
Method in brief: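 Compounds were applied to a genetically altered yeast strain carrying a cell-cycle control defect. Growth inhibition was scored against vehicle-treated controls.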

[6] = NCI Yeast Anticancer Drug Screen. Data for the mlh1 rad18 strain (AID 175); settings: S. cerevisiae mlh1 rad18 strain growth inhibition, hits give high values
Method in brief: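 Growth inhibition of the yeast strain was measured after compound exposure and expressed relative to vehicle-treated controls. The strain carries defined defects in DNA damage repair.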

[7] = at 5.0 µM (retest, dose inferred, filed as 0.5)
[8] = at 50.0 µM (retest, dose inferred, filed as 5.0)

Measured: growth inhibition

O=C(O)c1ccc2ccccc2c1C(=O)c1cccc2ccccc12
inactive: [1]; [7] 12% | [1]; [8] 12% | [2]; [7] 1% | [2]; [8] 8% | [3]; [7] 0% | [3]; [8] 21% | [4]; [7] 7% | [4]; [8] 9% | [5]; [7] 0% | [5]; [8] 3% | [6]; [7] -5% | [6]; [8] 15%
active: [1]; at 50.0 µM 86.8% | [2]; at 50.0 µM 83.5% | [3]; at 50.0 µM 90.4% | [4]; at 50.0 µM 92.1% | [5]; at 50.0 µM 83.2% | [6]; at 50.0 µM 92.2%

O=[N+]([O-])c1ccccc1SCc1ccccc1
active: [1]; at 50.0 µM 85.4% | [5]; [8] 79% | [6]; [8] 74%
inactive: [1]; [7] 17% | [1]; [8] 47% | [2]; [7] -18% | [2]; [8] 35% | [2]; at 50.0 µM 15.8% | [3]; [7] 16% | [3]; [8] 49% | [3]; at 50.0 µM 54.7% | [4]; [7] 15% | [4]; [8] 43% | [4]; at 50.0 µM 44% | [5]; [7] -1% | [5]; at 50.0 µM 30.8% | [6]; [7] 13% | [6]; at 50.0 µM 52.6%

O=[N+]([O-])c1ccc(/C=c2\sc3scc(-c4ccc([N+](=O)[O-])cc4)[n+]3\c2=C/c2ccc([N+](=O)[O-])cc2)cc1
active: [1]; [7] 99% | [1]; [8] 99% | [1]; at 50.0 µM 86.9% | [2]; [7] 100% | [2]; [8] 99% | [2]; at 50.0 µM 75.5% | [3]; [7] 88% | [3]; [8] 99% | [3]; at 50.0 µM 97.5% | [4]; [7] 94% | [4]; [8] 99% | [5]; [7] 99% | [5]; [8] 99% | [6]; [7] 99% | [6]; [8] 99% | [6]; at 50.0 µM 94.6%
inactive: [4]; at 50.0 µM 69.3% | [5]; at 50.0 µM 54.1%

NC(CCl)=NCC1C2CC3CC(C2)CC1C3 (stereo not given)
inactive: [1]; [7] 14% | [2]; [7] 11% | [3]; [7] 11% | [4]; [7] -3% | [5]; [7] 10% | [6]; [7] 19%
active: [1]; [8] 99% | [1]; at 50.0 µM 87.9% | [2]; [8] 99% | [2]; at 50.0 µM 90.2% | [3]; [8] 99% | [3]; at 50.0 µM 90.8% | [4]; [8] 99% | [4]; at 50.0 µM 84.5% | [5]; [8] 98% | [5]; at 50.0 µM 89.2% | [6]; [8] 99% | [6]; at 50.0 µM 89.9%

Cc1ccc(S(=O)(=O)OC2C(C)OCOC(C)C2OS(=O)(=O)c2ccc(C)cc2)cc1 (stereo not given)
inactive: [1]; [7] 1% | [1]; [8] 0% | [1]; at 50.0 µM 24.6% | [2]; [7] -2% | [2]; [8] -1% | [2]; at 50.0 µM 11.9% | [3]; [7] -2% | [3]; [8] -17% | [3]; at 50.0 µM 5.9% | [4]; [7] 0% | [4]; [8] -12% | [4]; at 50.0 µM 16.6% | [5]; [7] 2% | [5]; [8] 15% | [6]; [7] 1% | [6]; [8] 1% | [6]; at 50.0 µM -3.85%
active: [5]; at 50.0 µM 93%

CC1=NN(c2ccccc2)C(=O)C12[C@H](c1ccccc1)C2(C#N)C#N (stereo not given in full)
active: [1]; [8] 92% | [1]; at 50.0 µM 84% | [2]; [8] 78% | [3]; [8] 96% | [3]; at 50.0 µM 87.3% | [4]; [8] 74% | [5]; [8] 81% | [5]; at 50.0 µM 77.6% | [6]; [8] 87% | [6]; at 50.0 µM 75.8%
inactive: [1]; [7] 34% | [2]; [7] 37% | [2]; at 50.0 µM 54% | [3]; [7] 46% | [4]; [7] 25% | [4]; at 50.0 µM 66.4% | [5]; [7] 41% | [6]; [7] 41%

Nc1ncnc2c1c(-c1ccccc1)cn2-c1ccc(Br)cc1
inactive: [1]; [7] 23% | [1]; [8] 38% | [1]; at 50.0 µM 43.1% | [2]; [7] 16% | [2]; [8] 43% | [2]; at 50.0 µM 21.7% | [3]; [7] 47% | [4]; [7] 13% | [4]; [8] 44% | [4]; at 50.0 µM 28.1% | [5]; [7] 3% | [5]; [8] 37% | [5]; at 50.0 µM -1.8% | [6]; [7] 14% | [6]; [8] 58% | [6]; at 50.0 µM 58.9%
active: [3]; [8] 80% | [3]; at 50.0 µM 94%

O=C(NCCCCCCNC(=O)n1cc(F)c(=O)[nH]c1=O)NC1C(O)OC(CO)C(O)C1O (stereo not given)
active: [1]; [8] 89% | [1]; at 50.0 µM 93.9% | [2]; [7] 80% | [2]; [8] 96% | [2]; at 50.0 µM 97.6% | [3]; [7] 83% | [3]; [8] 93% | [3]; at 50.0 µM 93.1% | [4]; [8] 84% | [5]; [8] 90% | [5]; at 50.0 µM 80% | [6]; [8] 90% | [6]; at 50.0 µM 88.2%
inactive: [1]; [7] 63% | [4]; [7] 34% | [4]; at 50.0 µM 51% | [5]; [7] 22% | [6]; [7] 48%

NC(=O)c1cccn1Cc1ccccc1SSc1ccccc1Cn1cccc1C(N)=O
active: [1]; [8] 98% | [1]; at 50.0 µM 89.5% | [2]; [8] 99% | [2]; at 50.0 µM 95.7% | [3]; [8] 99% | [3]; at 50.0 µM 94.2% | [4]; [8] 98% | [4]; at 50.0 µM 90.9% | [5]; [8] 99% | [5]; at 50.0 µM 92.8% | [6]; [8] 98% | [6]; at 50.0 µM 94.4%
inactive: [1]; [7] 32% | [2]; [7] 31% | [3]; [7] 47% | [4]; [7] 16% | [5]; [7] 24% | [6]; [7] 21%

Nc1ccc([N+](=O)[O-])cc1Nc1c2ccccc2nc2ccccc12
active: [1]; at 50.0 µM 82.3%
inactive: [1]; [7] 5% | [1]; [8] 15% | [2]; [7] 2% | [2]; [8] 5% | [2]; at 50.0 µM 17.7% | [3]; [7] 1% | [3]; [8] 27% | [3]; at 50.0 µM 40% | [4]; [7] -1% | [4]; [8] 34% | [4]; at 50.0 µM -6.85% | [5]; [7] -4% | [5]; [8] 17% | [5]; at 50.0 µM -43.4% | [6]; [7] 2% | [6]; [8] 37% | [6]; at 50.0 µM 31.4%
